Source: PubChem BioAssay (National Center for Advancing Translational Sciences (NCATS))
FMDV antiviral: foot and mouth disease virus antiviral activity; FMDV antiviral cell-based qHTS; Potency, µM (doses to about 57.9 µM), inactives show at the highest dose activity change, negative = inhibition, most hits filed as inhibitors; 410,000 tested, 1.2% active; AID 1159524; calls by dose curve; tested in HEK293T cells; further: read-out not given here; potency means the concentration at half of the fitted maximal effect; nearly all actives have a fitted effect of over 45% in size
LASV entry inh: blocks Lassa virus binding to or entry into cells; 300,000 tested, 1.2% active; Lassa virus pseudotype entry inhibition, cell reporter; Potency, µM (doses to about 37.9 µM), without a hit: at the top dose activity change, negative = inhibition, usual class: inhibitors; calls by dose curve; tested in HEK293 cells; further: potency means the concentration at half of the fitted maximal effect; nearly all actives have a fitted effect of over 50% in size
HCV inh: blocks hepatitis C virus. Potency, µM (top dose mostly 41.8 µM), inactives show at the highest dose activity change, negative = inhibition, usual class: inhibitors. 340,000 tested, 3.4% active. Huh7.5.1 HCVcc-Cre infection, luciferase reporter, 44 h; active means well fitted inhibition curve with a large enough effect; inconclusive means small, poorly fitted or top-dose-only effect, or another doubt; inactive means no such curve, though single readings can be large or run the other way; further: potency means the concentration at half of the fitted maximal effect
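1,000 cells/well; 4 h culture; + compound; + HCVcc-Cre (~0.5 moi); 44 h; luciferase substrate, RT 15 min; read 15 sec.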
HCMV antiviral: human cytomegalovirus inhibition; HFF cells, HCMV-luciferase reporter, 72 h; stronger effect = lower value; activity change, negative = inhibition, % at 57.5 µM; 410,000 tested, 4.5% active; AID 1259415; in the data active means activity change below about -60%; inconclusive means no clear call, values can overlap the other calls; inactive means above about -39%
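Screen run at 2 compound doses on HFFs infected with reporter HCMV, MOI 1 PFU/cell. Luciferase activity from cell lysates at 72 h post infection gave inhibition relative to buffer-only and Salinomycin wells.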
Marburg entry inh: inhibitors of Marburg virus binding or cell entry; Marburg virus pseudotyped entry inhibition, cell reporter; AID 540276; Potency, µM (series often up to 37.8 µM), without a hit: top-dose activity change, negative = inhibition, usual class: inhibitors; 300,000 tested, 1.8% active; calls by dose curve; tested in HEK293 cells; further: potency means the concentration at half of the fitted maximal effect
An asterisk follows results filed as active; i = inactive; ? = inconclusive; . = not tested or not shown; ! = not active in a repeat; [ ] = another dose, or the depositor's remark. The list is not random: actives were taken first. Their share in the collection is about 7.9%. On the % scale 0 is the no-effect control and ±100 the full control effect.

SMILES	FMDV antiviral	LASV entry inh	HCV inh	HCMV antiviral	Marburg entry inh
O=c1c(-c2ccnn2-c2ccc(F)cc2)cnc2n1CCS2	-12%	8%	9%	22	7%
O=C(c1cnn2c1NC(c1ccc(Br)cc1)CC2C(F)(F)F)N1CCN2CCCC2C1 (centres undefined)	1%	?	?	-32	?
Cc1ccc(-n2nc(CO)c(C(=O)NCCCc3ccccc3)n2)cc1	-7%	-29%[46.1 µM]	.	-18	1%[46.1 µM]
C/C(O)=c1/ccc2cccc3nc(C)nc1c23	.	-9%	?	-79*	-20%
O=C1C=CC(=O)c2c(O)c(CO)c(CO)c(O)c21	35µM*	3%	14%	-22	?
COc1ccccc1CCc1nnc(CCC(=O)N(C)Cc2cccc3cnccc23)o1	-3%	9%[46.1 µM]	?	-20	-11%[46.1 µM]
O=C(Nc1ccc(S(=O)(=O)N2CCOCC2)cc1)C1CC(=O)N(c2ccc(F)cc2)C1 (centres undefined)	16%	14%	-3%	-18	?
Cc1ccc(-n2nnc3c(SCC(=O)NCC4CCCO4)ncnc32)cc1 (centres undefined)	?	?	1%	.	-18%
Cc1nc2ccc(F)cc2cc1C(=O)NCc1ccco1	-24%	5%	-2%	13	17%
C=CCC[C@H](Cc1ccc(F)cc1)C(=O)OC[C@@H](Cc1c[nH]c2ccccc12)NC(=O)[C@H](CC=C)CC(=O)N(CCO)Cc1ccccc1	40µM*	.	?	39	.
N#C/C(=C(/O)CCl)c1nc2ccccc2[nH]1	35µM*	?	?	-70*	?
Cc1ccccc1OCC(=O)Nc1ccc(C(=O)OCc2cc(=O)n3ccsc3n2)cc1	?	26%[46.1 µM]	.	10	.
CCCCCN1C(C(=O)c2ccccc2)=C(NC(=O)c2ccc(C)cc2)c2ccccc2S1(=O)=O	-5%	-21%[46.1 µM]	.	-40	?
CCS(=O)(=O)N1CCCc2cc(C(=O)Nc3cc([N+](=O)[O-])ccc3C)ccc21	28µM*	-10%[46.1 µM]	.	-39	-9%[46.1 µM]
COc1ccccc1C1CN(CCNC(=O)c2ccc3c(c2)OCCO3)Cc2ccccc2O1 (centres undefined)	-5%	.	.	.	.
CCOC(=O)C1CCN(c2ncnc3c2c(-c2ccccc2)cn3-c2ccc(C)c(Cl)c2)CC1	-11%	?	.	-18	.
COc1ccc(C(=O)c2cn(Cc3ccccc3)c3ccccc3c2=O)cc1OC	?	-20%[46.1 µM]	.	-10	3%[46.1 µM]
Cc1cccc(C)c1NC(=O)CN(Cc1ccc(Br)cc1)S(=O)(=O)c1ccccc1	-22%	-19%[46.1 µM]	.	-26	?
Cc1ccc(Cl)cc1NC(=O)C1CCCN(S(=O)(=O)c2c(C)noc2C)C1 (centres undefined)	?	-3%	4%	10	-16%
CCc1ccc(CNCc2c(C(=O)O)n(Cc3ccc(C)cc3)c3cc(C)ccc23)cc1	0%	?	.	-94*	.
CCN(CC)c1ccc(C(=O)NC(=S)N2CCN(Cc3ccc4c(c3)OCO4)CC2)cc1	-19%	-4%	11µM*	-8	2%
O=C(NCCCO)c1cc2c(cn1)[nH]c1ccccc12	37%	.	-5%	32	.
O=C(Nc1cccc(S(=O)(=O)N2CCCCC2)c1)c1ccc2ncsc2c1	-14%	.	7.9µM*	-9	.
CCC(C)NC(=O)c1ccccc1NC(=O)C1COc2ccccc2O1 (centres undefined)	?	.	22µM*	?	.
CC1(C)CN(c2ccccc2)C(=O)[C@@H]1CC(=O)Nc1ccccc1	.	7%[46.1 µM]	.	.	.
SMILES	FMDV antiviral	LASV entry inh	HCV inh	HCMV antiviral	Marburg entry inh
O=C1N=C2C=CC(Cl)=CC2C(c2ccccc2)=N1 (centres undefined)	.	.	.	.	9%
Cc1cc(NC(=O)c2cc(-c3ccc(Cl)cc3)on2)nn1Cc1ccc(Cl)cc1	?	18%[46.1 µM]	.	-37	?
CCOc1ccccc1Cn1c(=O)sc2ccccc21	-14%	8%	10%	-66*	-28%[46.1 µM]
CCOC(=O)c1[nH]c2c(c1Cc1ccccc1OC)C(=O)CC(c1ccc(OCC)cc1)C2 (centres undefined)	-4%	2%[46.1 µM]	.	-18	-5%[46.1 µM]
COc1ccc(NS(=O)(=O)c2ccc(N3CCOCC3)c(NC(=O)c3cccc(F)c3)c2)cc1	48%	?	-45%	-78*	?
N#C/C(=C/c1ccc(N2CCCCCC2)o1)c1ccc(F)cc1	-17%	?	?	.	10µM*
Cc1occc1C(=O)N/N=C/C(Br)=C\c1ccccc1	?	13µM*	?	33	?
COc1ccc2nc(N3CCOCC3)cc(C)c2c1	.	?	?	146	?
CCOc1ccc(NC(=O)NC(C)c2c(-n3cccc3)sc3c2CCN(CC)C3)cc1 (centres undefined)	10%	12%[46.1 µM]	.	-79*	.
CCOC(=O)[C@]12Cc3ccccc3[C@H]1N(C(C)C)C(=O)c1cc(OC)ccc12	28µM*	.	.	-97*	.
CN(C)CC1CCC/C(=C\c2ccc(OC(=O)/C=C/c3ccc(Cl)c(Cl)c3)cc2)C1=O (centres undefined)	40µM*	12%	?	-29	?
COc1ccccc1/C=C/C(=O)Nc1cccc(S(=O)(=O)NC2=NCCCCC2)c1	-10%	?	?	-15	11µM*
Cc1ccc2oc(=O)c3cnn(CC(=O)Nc4ccccc4N4CCN(C)CC4)c3c2c1	-21%	.	14µM*	?	3%
COc1ccc(CN2CCOc3ccc(C(O)c4cccnc4)cc3C2)cc1O (centres undefined)	-19%	.	.	.	.
COc1ccc(/C=C2/SC(=S)N(CCCC(=O)Nc3ccccc3C(=O)O)C2=O)cc1	8.9µM*	2.8µM*	28%	-34	7.9µM*
O=Cc1c2c(cc3ccc(Cl)cc13)CCC2	.	.	.	3	.
COc1cccc(CNC(=O)CCc2c(C)nc3c(c(C)nn3-c3ccc(C)c(C)c3)c2C)c1	-27%	-8%[46.1 µM]	.	-18	?
CCN1C(=O)[C@@H]2[C@H]3[C@H](O)[C@H](O)CC(=NNC(=O)OCc4ccccc4)[C@@H]3CC[C@H]2C1=O	.	?	.	.	-8%[14.2 µM]
COc1cc(/C=C2\COC/C(=C\c3cc(OC)c(OC)c(OC)c3)C2=O)cc(OC)c1OC	3.5µM*	?	1µM*	-98*	?
OCCN(CCO)c1ccc(C(c2ccccc2Cl)c2ccc(N(CCO)CCO)cc2Cl)c(Cl)c1	40µM*	11µM*	?	.	-27%
Cn1c(=O)c2c(nc(Oc3ccc4ccccc4c3)n2C)n(C)c1=O	-17%	6%	-15%	-76*	-13%
Nc1cccc2c(O)cccc12	-4%	-5%	22%	-102*	15%
C=Cc1ccc(Cn2c(C(=O)O)c(CNCc3ccccc3)c3ccc(C)cc32)cc1	?	?	.	-102*	.
O=C(Nc1cnn(Cc2ccc(Cl)c(Cl)c2)c1)C12CC3CC(CC(C3)C1)C2	0%	?	?	68	13µM*
COc1cc(CCC(=O)Nc2c(C(=O)N3CCN(c4ccccc4)CC3)oc3ccccc23)on1	31%	?	-21%	19	-13%[46.1 µM]
SMILES	FMDV antiviral	LASV entry inh	HCV inh	HCMV antiviral	Marburg entry inh
CCN(CC)CCN1C(=O)c2ccccc2NC1c1ccc(F)cc1 (centres undefined)	12%	10%	-18%	20	9%
COC(=O)c1scc(C#N)c1N/N=C(\C#N)S(=O)(=O)c1ccc(Cl)cc1	14µM*	?	?	-97*	?
Cc1ccc(C(=O)NC(=S)Nc2ccc(NC(=O)c3cccc(Cl)c3)cc2)cc1	3%	2.3µM*	-11%	?	1.3µM*
CCOC(=O)C1CCN(S(=O)(=O)c2ccc(N3CCCCS3(=O)=O)cc2)CC1	?	-2%[46.1 µM]	.	-10	.
O=C(Cn1cnc2c(nnn2-c2ccc(F)cc2)c1=O)NCC1CCCO1 (centres undefined)	-20%	2%	-1%	51	?
COc1ccc2nc(NC(=O)Nc3cccc4ccccc34)sc2c1	35%	-13%	-27%	-76*	-10%
